Here are results for 40 compounds from PubChem BioAssay (Tox21).

Structures are written as SMILES. Where “and” joins values, the source holds several entries; their conditions need not be identical. Equal values may be shown once. Records with an inconclusive call do not appear. A call without a number means that no potency is given here. Some compounds were tested as several samples or in several runs, with calls that do not always agree. Calls of active or inactive are those of the source. Calls come from the whole dose curve; as a rule, active = well fitted cell-killing curve with a large enough effect in the repeat runs; inconclusive = weak or mixed curves, or effect the other way; inactive = no such curve, though single readings can be large or run the other way.
Potency is the fitted concentration of half-maximal effect.

A short description of this assay: qHTS assay for small molecule activators of the heat shock response signaling pathway - cell viability counter screen (AID 743209). Note: nearly all actives have a fitted effect of over 50% in size. The following applies: HSE-bla HeLa viability, CellTiter-Glo luminescence, 5 h; series mostly up to 62.6 µM. The source says:
U.S. Tox21 Program National Center for Advancing Translational Sciences [NCATS] NIH Chemical Genomics Center [NCGC] U.S. Environmental Protection Agency [EPA] National Institutes of Environmental Health Sciences [NIEHS] National Toxicology Program [NTP] U.S. Food and Drug Administration [FDA] Tox21 Assay Overview: Various chemicals, environmental and physiological stress conditions may lead to the activation of heat shock response/ unfolded protein response (HSR/UPR). There are three heat shock transcription factors (HSFs) (HSF-1, -2, and -4) mediating transcriptional regulation of the human HSR. To identify the compounds that activate HSR signaling, HSE-bla HeLa cell line (Invitrogen, Carlsbad, CA, USA) containing a beta-lactamase reporter gene under the control of the heat shock response elements was used to screen Tox21 10K compound library. The cytotoxicity of the Tox21 compound library against the HSE-bla HeLa cell line was tested in parallel by measuring the cell viability using CellTiter-Glo assay (Promega, Madison, WI) in the same wells.
Tox21 Assay Protocol Summary: The CellSensor HSE-bla HeLa cells (Invitrogen, Carlsbad, CA, USA) were dispensed at 1500 cells/6uL/well into 1536-well black wall/clear bottom plates using a Multidrop combi (Thermo Fisher Scientific, Waltham, MA) dispenser. After the assay plates were incubated at 37 C and 5% CO2 overnight, 23 nL of compounds dissolved in DMSO, positive controls or DMSO only was transferred to the assay plate by a Pintool station (Kalypsys, San Diego, CA). The plates were incubated at 37 C for 5 h. After 1 uL of LiveBLAzerTM B/G FRET substrate was added using a Flying Reagent Dispenser (FRD, Beckman Coulter, Indianapolis, IN, USA), the plates were incubated at room temperature for 2.5 h, and fluorescence intensity was measured by an Envision plate reader (PerkinElmer, Shelton, CT). For cell viability readout that measures cytotoxicity, 3 ul/well of CellTiter-Glo reagent was added into the assay plates using a FRD. After 30 min incubation at room temperature, the luminescence intensity in the plates was measured using a ViewLux (PerkinElmer) plate reader.
For the compound `CCCCC(CC)C(=O)OCCOCCOCCOC(=O)C(CC)CCCC` (stereo not given), the Potency result was “inactive”.
Regarding `CCCCNC(N)=O`, the Potency entry is “inactive”.
For `O=S(=O)(Oc1ccc(Cl)cc1Cl)c1ccccc1` the value was “inactive”; for `CCCCOCCOCCOC(=O)CCCCC(=O)OCCOCCOCCCC`, “inactive”.
Take `CCCCCCCCCCC=CC1CC(=O)OC1=O` (stereo not given): the Potency entry was “inactive”.
`O=[N+]([O-])C(CO)(CO)CO`: the Potency result was “inactive”.
For `CCCCCCOC(C)=O` the value was “inactive”.
For `CN(C)c1cccc(O)c1`, the Potency result is “inactive”.
Take `COCC(C)O` (stereo not given): the Potency entry was “inactive”.
In the case of `Cc1cc(=O)[nH]c(C(C)C)n1`, the Potency result was “inactive”.
In the case of `O=[N+]([O-])c1cc(N(CCO)CCO)ccc1NCCO`, the Potency entry was “inactive”.
For `Cc1cc(Cc2ccc(N)c(C)c2)ccc1N` the value was “inactive”; for `CCc1ccccc1O`, “inactive”.
With `CCc1ccc(O)cc1`, the Potency result was “inactive”.
`C[C@@H]1O[C@@H](OC[C@H]2O[C@@H](Oc3c(-c4ccc(O)c(O)c4)oc4cc(O)cc(O)c4c3=O)[C@H](O)[C@@H](O)[C@@H]2O)[C@H](O)[C@H](O)[C@H]1O`: the Potency entry is “inactive”.
Consider `CCOC(=O)[C@H](CCc1ccccc1)N[C@@H](C)C(=O)N1Cc2ccccc2C[C@H]1C(=O)O`, for which the Potency result is “inactive”.
As to `CC1COc2ccccc2N1C(=O)C(Cl)Cl` (stereo not given), the Potency result is “inactive”.
With `O=C1N=C(O)CN1/N=C/c1ccc(-c2ccc([N+](=O)[O-])cc2)o1`, the Potency entry is “inactive”.
For `CC(=O)[C@@]1(O)CC[C@H]2[C@@H]3CCC4=CC(=O)CC[C@]4(C)[C@H]3CC[C@@]21C` the value was “inactive”; for `CC#C[C@]1(O)CC[C@H]2[C@@H]3CCC4=CC(=O)CCC4=C3[C@@H](c3ccc(N(C)C)cc3)C[C@@]21C`, “inactive”.
Consider `CCOC(=O)C1OC1c1ccccc1` (stereo not given), for which the Potency result is “inactive”.
For `CC(C)(C)C(=O)C1C(=O)c2ccccc2C1=O` the value was “inactive”; for `COCC(=O)O`, “inactive”; for `Nc1cc(-c2ccncc2)c[nH]c1=O`, “inactive”.
Turning to `Cc1ccc(C)c(C)c1`, the Potency result was “inactive”.
With `CCCCCCCCCCCCN`, the Potency result is “inactive and 43.6 µM (active)”.
As to `CC1=C(/C=C/C(C)=C/C=C/C(C)=C/CO)C(C)(C)CCC1`, the Potency entry is “inactive”.
With `O=C(Oc1ccccc1)c1ccc(O)cc1`, the Potency entry was “inactive”.
On to `O=[N+]([O-])c1cccc(Cl)c1`, for which the Potency entry was “inactive”.
For `CCCCCC/C=C/CCCCCCCC(=O)O` the value was “inactive”.
As to `C/C=C(C)/C=C/C=C(C)C`, the Potency entry is “inactive”.
For `OCCOCCOCCOCCO` the value was “inactive”.
For `CC[Si](OC(C)=O)(OC(C)=O)OC(C)=O` the value was “inactive”; for `CC(=O)Nc1ccc(C(=O)O)cc1`, “inactive”.
As for `CC1=CC[C@H]2C[C@@H]1C2(C)C`, the Potency result is “inactive”.
For `Nc1c(S(=O)(=O)O)cc(Br)c2c1C(=O)c1ccccc1C2=O` the value was “inactive”.
For `O=C(O)c1cc(-c2ccccc2)nc2ccccc12` the value was “inactive”; for `CCCCC(CC)COC(C)=O` (stereo not given), “inactive”.
`C=C(C)C(=O)OCCCCCC`: the Potency entry is “inactive”.
As for `CS(=O)(=O)Nc1ccc([N+](=O)[O-])cc1Oc1ccccc1`, the Potency result is “inactive”.
